Results published in PubChem BioAssay (Tox21).
“And” between values parts separate entries of the source, which are not always exact repeats. Equal values may be shown once. Results filed as inconclusive are left out. A call without a number means that no potency is given here. Some compounds were tested as several samples or in several runs, with calls that do not always agree. The source made the active and inactive calls. Unless noted, calls come from the whole dose curve; as a rule, active = well fitted curve in the direction sought with a large enough effect in the repeat runs; inconclusive = weak or mixed curves; inactive = no such curve, though single readings can be large; an effect the other way counts as inactive or inconclusive.

Experiments:
[1] = target: Thyrotropin receptor (Homo sapiens) (UniProt P16473); assay: qHTS assay to identify small molecule antagonists of the thyroid stimulating hormone receptor (TSHR) signaling pathway (AID 1259385; calls by dose curve; note: nearly all actives have a fitted effect of over 20% in size)
Sequence of Thyrotropin receptor (Homo sapiens) (P16473 whole entry, looked up): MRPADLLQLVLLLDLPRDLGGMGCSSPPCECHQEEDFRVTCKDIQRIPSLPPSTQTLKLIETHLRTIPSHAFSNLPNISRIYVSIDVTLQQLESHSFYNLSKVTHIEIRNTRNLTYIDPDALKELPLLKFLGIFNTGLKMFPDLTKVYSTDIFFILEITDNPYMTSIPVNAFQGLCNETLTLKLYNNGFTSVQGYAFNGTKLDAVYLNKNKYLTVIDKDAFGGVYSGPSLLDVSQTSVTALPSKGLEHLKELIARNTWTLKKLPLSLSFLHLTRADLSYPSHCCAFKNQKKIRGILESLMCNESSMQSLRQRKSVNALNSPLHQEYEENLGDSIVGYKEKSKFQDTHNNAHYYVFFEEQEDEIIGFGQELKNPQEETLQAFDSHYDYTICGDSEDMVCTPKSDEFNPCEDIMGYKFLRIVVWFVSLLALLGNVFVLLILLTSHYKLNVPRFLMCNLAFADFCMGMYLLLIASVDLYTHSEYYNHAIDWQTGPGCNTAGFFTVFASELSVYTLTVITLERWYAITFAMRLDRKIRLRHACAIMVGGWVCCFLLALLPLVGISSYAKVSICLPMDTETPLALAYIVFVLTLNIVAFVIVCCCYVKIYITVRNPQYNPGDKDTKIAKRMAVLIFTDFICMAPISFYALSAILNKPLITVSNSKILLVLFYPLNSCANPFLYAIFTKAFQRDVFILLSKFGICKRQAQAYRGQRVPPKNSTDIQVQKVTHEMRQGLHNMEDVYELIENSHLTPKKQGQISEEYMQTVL
Summary of the method: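 TSHR-HEK293 cells (800/well) plated 18 h, then compounds with Ro20-1724 and TSH at 1.5 ng/mL final, 30 min at room temperature. cAMP quantified by HTRF (cAMP-d2/anti-cAMP-cryptate, 1 h); 15 concentrations in triplicate.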

[2] = qHTS assay to identify small molecule agonists of the estrogen receptor alpha (ER-alpha) signaling pathway in the presence of an antagonist - cell viability counter screen (AID 1259386);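 note: series mostly up to about 92 µM; cells exposed to compounds for 22 h at 37 °C before the viability read; nearly all actives have a fitted effect of over 30% in size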
Summary of the method: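 The test measures whether compounds kill ER-alpha reporter cells (VM7Luc4E2) under antagonist co-treatment (ICI-182,780, 10.0nM). Fluorescence from CellTiter-Fluor is read after a 22hr exposure.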

[3] = target: Progesterone receptor (Homo sapiens) (UniProt P06401); assay: qHTS assay to identify small molecule agonists of the progesterone receptor (PR) signaling pathway (AID 1346784; calls by dose curve; note: nearly all actives have a fitted effect of over 30% in size; note: potency is the fitted concentration of half-maximal effect)
Sequence of Progesterone receptor (Homo sapiens) (P06401 whole entry, looked up): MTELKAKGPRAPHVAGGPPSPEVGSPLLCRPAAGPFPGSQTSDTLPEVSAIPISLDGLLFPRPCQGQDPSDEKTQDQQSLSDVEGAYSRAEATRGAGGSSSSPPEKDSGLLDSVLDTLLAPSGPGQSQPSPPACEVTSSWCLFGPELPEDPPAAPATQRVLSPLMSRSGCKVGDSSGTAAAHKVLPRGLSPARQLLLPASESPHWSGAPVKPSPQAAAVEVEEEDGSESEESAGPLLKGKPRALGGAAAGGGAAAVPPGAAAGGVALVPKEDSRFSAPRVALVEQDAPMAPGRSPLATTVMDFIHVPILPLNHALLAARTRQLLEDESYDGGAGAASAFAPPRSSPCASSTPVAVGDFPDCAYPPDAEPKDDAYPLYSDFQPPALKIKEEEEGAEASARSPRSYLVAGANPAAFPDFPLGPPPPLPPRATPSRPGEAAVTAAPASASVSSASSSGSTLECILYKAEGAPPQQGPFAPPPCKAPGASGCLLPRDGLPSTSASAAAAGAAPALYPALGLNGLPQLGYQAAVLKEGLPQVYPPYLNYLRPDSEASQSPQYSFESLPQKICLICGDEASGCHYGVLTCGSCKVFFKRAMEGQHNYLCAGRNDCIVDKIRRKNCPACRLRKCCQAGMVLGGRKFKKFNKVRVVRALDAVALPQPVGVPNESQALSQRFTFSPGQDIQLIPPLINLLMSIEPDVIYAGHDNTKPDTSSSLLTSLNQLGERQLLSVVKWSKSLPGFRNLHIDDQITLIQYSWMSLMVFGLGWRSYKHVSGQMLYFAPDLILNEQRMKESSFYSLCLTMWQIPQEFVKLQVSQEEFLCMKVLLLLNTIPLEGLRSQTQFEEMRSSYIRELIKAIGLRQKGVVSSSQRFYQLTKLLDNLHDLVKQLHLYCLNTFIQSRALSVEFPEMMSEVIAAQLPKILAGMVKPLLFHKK
Summary of the method: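 Seed PR-UAS-bla HEK 293T cells (2% charcoal-stripped FBS), incubate 6 hr at 37C; add compounds in DMSO, 16 hr at 37C; add LiveBLAzer B/G substrate, 2 hr RT; read fluorescence intensity.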

[4] = target: Progesterone receptor (Homo sapiens) (UniProt P06401); assay: qHTS assay to identify small molecule antagonists of the progesterone receptor (PR) signaling pathway (AID 1346795; active = well fitted inhibition curve with a large enough effect in the signal ratio in the repeat runs, not every such curve was filed as active; the % refers to the signal ratio; note: potency is the fitted concentration of half-maximal effect)
Summary of the method: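 Screening used a GripTite HEK293T line with PR-responsive UAS-beta-lactamase. Cells were challenged with compound in the presence of 1 nM R5020 final for 16 hr at 37C; B/G FRET substrate, 2 hr room temperature, fluorescence.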

[5] = qHTS assay to identify small molecule antagonists of the progesterone receptor (PR) signaling pathway - cell viability counter screen (AID 1346798); note: nearly all actives have a fitted effect of over 50% in size; note: potency is the fitted concentration of half-maximal effect
Summary of the method: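 Measures cytotoxicity in parallel with the PR antagonist reporter read: HEK293T PR-UAS-bla cells get compound and R5020 for 16 hr, and remaining viable cells are quantified by CellTiter-Glo luminescence.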

[6] = qHTS assay to identify small molecule agonists of the progesterone receptor (PR) signaling pathway - cell viability counter screen (AID 1346799; calls by dose curve; note: nearly all actives have a fitted effect of over 45% in size; note: potency is the fitted concentration of half-maximal effect)
Summary of the method: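 Using the same plates as the PR reporter screen, HEK293T PR-UAS-bla cells received compounds for 16 hr at 37C and were then lysed with CellTiter-Glo; luminescence was read 30 min later at room temperature.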

[7] = qHTS assay to identify small molecule antagonists of the TGF-beta/Smad signaling pathway - cell viability counter screen (AID 1346824); note: nearly all actives have a fitted effect of over 50% in size
Summary of the method: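 SBE-bla HEK 293T cells, incubated overnight, then compound plus 0.25 ng/mL TGF-beta1 (stock added) for 5 hr at 37 C. Viability was read in the same wells by CellTiter-Glo luminescence after 30 min at room temperature.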

[8] = qHTS assay to identify small molecule agonists of the TGF-beta/Smad signaling pathway - cell viability counter screen (AID 1346829); note: top concentration of the series differs between compounds; nearly all actives have a fitted effect of over 45% in size
Summary of the method: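 Tox21 qHTS format: SBE-bla HEK 293T cells treated with DMSO-dissolved compounds for 5 hr; CellTiter-Glo luminescence after 30 min at room temperature.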

[9] = qHTS assay to identify small molecule agonists of the TGF-beta/Smad signaling pathway (AID 1346859; active = well fitted activation curve with a large enough effect in the signal ratio in the repeat runs, not every such curve was filed as active; the % refers to the signal ratio; note: series mostly up to about 77 µM)
Summary of the method: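 Beta-lactamase reporter activity downstream of Smad binding elements was measured in stably transfected HEK 293T cells; compounds were incubated for 5 hr, substrate for 2 hr at room temperature.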

[10] = target: Thyrotropin-releasing hormone receptor (Homo sapiens) (UniProt P34981); assay: qHTS assay to identify small molecule antagonists of the thyrotropin-releasing hormone receptor (TRHR) signaling pathway (AID 1346877; active = well fitted inhibition curve with a large enough effect in the repeat runs, not every such curve was filed as active; note: potency is the fitted concentration of half-maximal effect)
Sequence of Thyrotropin-releasing hormone receptor (Homo sapiens) (P34981 whole entry, looked up): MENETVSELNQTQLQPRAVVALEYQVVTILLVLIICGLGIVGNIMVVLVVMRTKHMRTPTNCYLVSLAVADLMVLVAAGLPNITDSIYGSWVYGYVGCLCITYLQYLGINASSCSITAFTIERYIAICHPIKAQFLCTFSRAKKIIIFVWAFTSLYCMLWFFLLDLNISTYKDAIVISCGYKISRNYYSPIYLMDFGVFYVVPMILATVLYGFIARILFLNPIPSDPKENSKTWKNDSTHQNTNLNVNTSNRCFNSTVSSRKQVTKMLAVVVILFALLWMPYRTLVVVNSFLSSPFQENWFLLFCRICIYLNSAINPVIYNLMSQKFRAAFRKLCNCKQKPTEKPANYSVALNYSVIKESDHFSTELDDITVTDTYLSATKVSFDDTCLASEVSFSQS
Summary of the method: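 Overnight-plated (18 h, 37 °C) HEK293 cells expressing TRHR were dye-loaded 2 h, treated with compound, then stimulated with TRH at 1 nM final. Fluorescence intensity was captured every second for 3 min.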

SMILES | outcome [1] | Potency [2] | Potency [3] | Potency [4] | Potency [5] | Potency [6] | Potency [7] | Potency [8] | outcome [9] | Potency [10]
N[C@@H](Cc1ccc(N(CCCl)CCCl)cc1)C(=O)O | inactive | inactive | inactive | inactive | inactive | inactive | inactive | inactive | inactive | inactive
C=CCc1ccc2c(c1)OCO2 | inactive | inactive | inactive | inactive |  | inactive | inactive | inactive | inactive | 
CCOc1cc(C=O)ccc1O | inactive | inactive | inactive | inactive |  | inactive | inactive | inactive | inactive | inactive
CCOP(=S)(OCC)O/N=C(\C#N)c1ccccc1 | inactive | inactive | inactive | 13.3 µM (active) |  | inactive | inactive | inactive | inactive | inactive
O=C1C=CC(=O)C=C1 | inactive | inactive | inactive | inactive | inactive | inactive | inactive | inactive | inactive | inactive
Cc1c(COC(=O)[C@@H]2[C@H](/C=C(\Cl)C(F)(F)F)C2(C)C)cccc1-c1ccccc1 | inactive | inactive | inactive | inactive |  | inactive and 54.3 µM (active) | inactive | inactive | inactive | 
Nc1cccnc1 | inactive | inactive | inactive | inactive | inactive | inactive | inactive | inactive | inactive | inactive
OCC(O)CO | inactive | inactive | inactive | inactive | inactive | inactive | inactive | inactive | inactive | inactive
COP(=S)(OC)Oc1cc(Cl)c(Cl)cc1Cl | inactive | inactive | inactive | inactive |  | inactive | inactive | inactive | inactive | inactive
CC(C)c1ccc(CO)cc1 | inactive | inactive | inactive | inactive |  | inactive | inactive | inactive | inactive | 
NNC(N)=S | inactive | inactive | inactive | 11.3 µM (active) and 21.7 µM (active) | 12.7 µM (active) and 24.3 µM (active) | 43.3 µM (active) | inactive | inactive | inactive | inactive
S=C1NCCN1 | inactive | inactive | inactive | inactive | inactive | inactive | inactive | inactive | inactive | inactive
c1ccc(N=Nc2ccccc2)cc1 | inactive | inactive | inactive | inactive | inactive | inactive | inactive | inactive | inactive | inactive
COc1ccc(C(CN(C)C)C2(O)CCCCC2)cc1 (stereo not drawn) | inactive | inactive | inactive | inactive | inactive | inactive | inactive | inactive | inactive | 
N#CCCCl | inactive | inactive | inactive | inactive | inactive | inactive | inactive | inactive | inactive | 
C=CCc1ccc(OC)cc1 | inactive | inactive | inactive | inactive | inactive | inactive | inactive | inactive | inactive | inactive
O=[N+]([O-])c1cccc2ccccc12 | inactive | inactive | inactive | inactive |  | inactive | inactive | inactive | inactive | inactive
CC(C)(c1cc(Cl)c(O)c(Cl)c1)c1cc(Cl)c(O)c(Cl)c1 | inactive | inactive | inactive | 7.7 µM (active) |  | inactive | inactive | inactive | inactive | 30.1 µM (active)

SMILES | outcome [1] | Potency [2] | Potency [3] | Potency [4] | Potency [5] | Potency [6] | Potency [7] | Potency [8] | outcome [9] | Potency [10]
Nn1cnnc1 | inactive | inactive | inactive | inactive |  | inactive | inactive | inactive | inactive | inactive
CCCCN(CC)c1c([N+](=O)[O-])cc(C(F)(F)F)cc1[N+](=O)[O-] | inactive | inactive | inactive | inactive |  | inactive | inactive | inactive | inactive | inactive
Cc1ccc(OP(=O)(Oc2ccc(C)cc2)Oc2ccc(C)cc2)cc1 | inactive | inactive | inactive | 15.4 µM (active) |  | inactive | inactive | inactive | inactive | inactive
CN(C)C(=O)Nc1ccc(Cl)cc1 | inactive | inactive | inactive | inactive | inactive | inactive | inactive | inactive | inactive | 
Oc1ccc(-c2ccccc2)cc1 | inactive | inactive | inactive | 15.4 µM (active) | inactive | inactive | inactive | inactive | inactive | inactive
O=C(CCl)c1ccccc1 | inactive | inactive | inactive | inactive |  | inactive | inactive | inactive | inactive | 
CCOc1cc(Oc2ccc(C(F)(F)F)cc2Cl)ccc1[N+](=O)[O-] | inactive | inactive | inactive | 15.5 µM (active) and 13.7 µM (active) | inactive |  | inactive | inactive | inactive | inactive
CCN(CC)C(=O)/C(Cl)=C(\C)OP(=O)(OC)OC | inactive | inactive | inactive | inactive | inactive | inactive | inactive | inactive | inactive | inactive
Cc1cc(C)cc(C)c1 | inactive | inactive | inactive | inactive | inactive | inactive | inactive | inactive | inactive | inactive
C=CC(=O)OCCO | inactive | inactive | inactive | inactive | inactive | inactive | inactive | inactive | inactive | inactive
C=C(C)C(=O)OCC1CO1 (stereo not drawn) | inactive | inactive | inactive | inactive |  | inactive | inactive | inactive | inactive | inactive
Oc1c(Cl)c(Cl)c(Cl)c(Cl)c1Cl | inactive | inactive | inactive | 59.9 µM (active) and 48.6 µM (active) | inactive |  | inactive | inactive | inactive | inactive
CC(O)CCO (stereo not drawn) | inactive | inactive | inactive | inactive | inactive | inactive | inactive | inactive | inactive | inactive
C#C[C@]1(O)CC[C@H]2[C@@H]3CCC4=CC(=O)CC[C@]4(C)[C@H]3CC[C@@]21C | inactive | inactive | 0.0243 µM (active) | inactive |  | inactive | inactive | inactive | inactive | inactive
O=Cc1ccco1 | inactive | inactive | inactive | inactive |  | inactive | inactive | inactive | inactive | inactive
CCCCCCCCCCCOC(=O)c1ccccc1C(=O)OCCCCCCCCCCC | inactive | inactive | inactive | inactive | inactive | inactive | inactive | inactive | inactive | inactive
CC(C)C(=O)OCC(C)(C)C(OC(=O)C(C)C)C(C)C (stereo not drawn) | inactive | inactive | inactive | inactive |  | inactive | inactive | inactive | inactive | inactive
c1nc[nH]n1 | inactive | inactive | inactive | inactive |  | inactive | inactive | inactive | inactive | 
